Screens (PubChem)
D1 antag – Antagonist of Human D 1 Dopamine Receptor: qHTS; D(1A) dopamine receptor (Homo sapiens), P21728; AID 504652, 2011; hit rate 3.2% among 360,000; HEK293 TREx D1 cells, calcium flux, dopamine EC80; stronger effect = lower value; activity change, negative = inhibition, % at 10 µM; in the data active = activity change below about -30%; also: % is scaled to controls: 0 for no effect and ±100 for the full control effect
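Cells carrying a force-coupled, tetracycline-inducible human D1 receptor report calcium flux. Each well gets a 10 s baseline, compound with 180 s monitoring, then an EC80 dopamine stimulus with a second 180 s kinetic read.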
DRD3 agonist – qHTS of D3 Dopamine Receptor Agonist: qHTS; D(3) dopamine receptor (Homo sapiens), P35462; D3R DiscoveRx beta-arrestin cells, luminescence, 90 min; max activation, %; hit rate 0.58% among 410,000; in the data active = max activation above about 30%; also: 0% is about no effect
Target sequence (P35462 whole entry, looked up): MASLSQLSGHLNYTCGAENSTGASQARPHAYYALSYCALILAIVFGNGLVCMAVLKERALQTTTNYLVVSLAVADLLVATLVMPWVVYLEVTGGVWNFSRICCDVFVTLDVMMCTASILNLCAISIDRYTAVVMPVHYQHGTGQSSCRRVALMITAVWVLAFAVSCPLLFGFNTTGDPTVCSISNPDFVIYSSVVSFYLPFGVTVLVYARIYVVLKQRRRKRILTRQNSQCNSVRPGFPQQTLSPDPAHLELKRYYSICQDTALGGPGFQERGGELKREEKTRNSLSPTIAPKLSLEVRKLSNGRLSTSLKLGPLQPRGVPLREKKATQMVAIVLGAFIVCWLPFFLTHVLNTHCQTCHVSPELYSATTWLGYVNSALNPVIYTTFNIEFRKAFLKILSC
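Cells at 1500/well, incubated overnight, then treated with pinned compounds (dopamine as control) for 90 min at 37 degrees C. DiscoveRx reagent added for 30 - 60 minutes at room temperature; luminescence read.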
DRD3 antagonist – qHTS of D3 Dopamine Receptor Antagonist: qHTS | D3R cells, DiscoveRx beta-arrestin luminescence, antagonist mode; stronger effect = lower value | max response, negative = inhibition, % | hit rate 2.5% among 360,000 | AID 652054, 2013; in the data active = max response below about -50%; inconclusive = no clear call, values can overlap the other calls; also: % is scaled to controls: 0 for no effect and ±100 for the full control effect
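Cells expressing the human receptor were seeded at 1500 cells/well, incubated overnight at 37 degrees C in 5% CO2, then exposed to library compounds with dopamine controls for 90 minutes at 37 degrees C before luminescent detection.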
D1 agonist – Allosteric Agonists of the Human D1 Dopamine Receptor: qHTS; HEK293 T-REx D1 cells, calcium flux, agonist mode; AID 504660, 2011; activation, % at 2 µM; hit rate 1% among 360,000; in the data active = activation above about 30%; also: 0% is about no effect
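Agonism was scored from calcium flux recorded over 180 s (1 read/s) after pintool compound addition, following a 10-cycle baseline. Cells were inducible force-coupled HEK293 TREx D1, plated overnight at 30 C and loaded with no-wash calcium dye.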
D1 PAM – Potentiators of Human D1 Dopamine Receptor: qHTS. D(1A) dopamine receptor (Homo sapiens), P21728. HEK293 TREx D1 cells, calcium flux, dopamine EC20 potentiation. potentiation, % at 10 µM. hit rate 0.036% among 360,000; in the data active = potentiation above about 30%; also: 0% is about no effect
* hit, by the source's call; u = inconclusive; x = no result given; ! = not active in a repeat. Compounds with a hit are over-represented: about 6% of the library has one in this group of screens.

SMILES	D1 antag	DRD3 agonist	DRD3 antagonist	D1 agonist	D1 PAM
Cc1ccc(-n2ncc3c(NCCCn4ccnc4)ncnc32)cc1	-13	5	x	-3	-1
CCN(CCCNC(=O)CSc1cc(=O)n(CC)c2ccccc12)c1ccccc1	-5	2	x	6	2
Cc1ccc(/C=C/C(=O)c2ccccc(=O)c2O)c(C)c1	-4	2	-9	2	0
COc1ccc(-n2nc(C(=O)NCCc3ccc(OC)c(OC)c3)c3c4ccccc4n(C)c3c2=O)cc1Cl	-18	16	x	4	4
Cc1cc(C)c(NC(=O)Cn2nc(-c3ccncc3)ccc2=O)c(C)c1	0	-11	x	1	-4
O=C(NC(c1ccccc1)c1cnccn1)C1CCN(CCCOc2ccccc2)CC1 (configuration not stated)	x	-22	1	x	x
Cc1cc2c(c(=O)n1-c1ccccc1)C1O[C@](c3ccsc3)(Cc3ccccc31)O2	-6	x	x	1	-2
CN(C)c1ccc(CNC(=O)Cn2c(=O)oc3cc(S(=O)(=O)N4CCCCCC4)ccc32)cc1	-15	1	x	4	-5
COc1ccc(C2=C(N3CCN(c4cccc(C)c4C)CC3)c3ccccc3C2=O)cc1	-7	5	x	1	0
O=C(CSc1ncc(S(=O)(=O)c2ccc(Cl)cc2)c(=O)[nH]1)Nc1cccc(C(F)(F)F)c1	-32*	-1	x	0	4
COc1cccc(Nc2nc3cc(Cl)c(Cl)cc3nc2-n2nc(C)cc2C)c1	-3	-7	x	2	-1
Cc1cc(C(C)(C)C)ccc1OCCOCCN1CCCC1	-4	-24	1	21	-4
Cc1ccc(OCC(=O)Nc2sc3c(c2C(N)=O)CCCC3)c(C(C)(C)C)c1	-39*	2	x	-1	0
CCN(CC)Cc1c(O)ccc2c(-c3ccccc3)cc(=O)oc12	-31*	2	-10	3	-13
COc1ccc(Cn2c(=O)c3ccccc3n3c(-c4ccc(C)cc4)nnc23)cc1	0	-8	x	8	-1
CC(C)CCNC(=O)C1CCN(C(=O)c2cc3sccc3n2Cc2ccc(Cl)cc2)CC1	-1	0	x	5	-2
O=C(Nc1ccc(C(F)(F)F)cc1)N1CCN(c2ccnc3cc(Cl)ccc23)CC1	-37*	-5	-2	13	-14
COc1ccc(NS(=O)(=O)c2ccc(N3CCCC3)c(NC(=S)Nc3cccc(C)c3C)c2)cc1	5	15	16	3	-9
Nn1c(SCC(=O)Nc2ccc3c(c2)OCCO3)nnc1-c1ccccn1	-36*	-2	-2	1	-4
Cc1nc2ccc(NC(=O)c3ccc(Br)o3)cc2s1	-31*	-3	-2	9	-4
O=C(Nc1ccc(Cl)cc1)C1CCC(CNS(=O)(=O)c2ccc(Br)s2)CC1 (configuration not stated)	-21	-2	x	7	-2
O=C(Nc1ccc(Cc2ccncc2)cc1)c1cccc([N+](=O)[O-])c1	-7	-2	u	23	-4
CCOc1ccc(N2CC(NC(=O)c3ccc(Cl)cc3)CC2=O)cc1 (configuration not stated)	x	-6	x	-1	-3
COc1ccc(NC(=O)C2CCC(CNS(=O)(=O)c3cccc4nsnc34)CC2)cc1OC (configuration not stated)	3	7	x	0	-3
C=C1C(=O)[C@]23C[C@H]1CCC2[C@]1(C)C(=O)CC[C@@](C)(C(=O)O)C1C[C@@H]3O (some centres not stated)	x	-5	-18	x	x
SMILES	D1 antag	DRD3 agonist	DRD3 antagonist	D1 agonist	D1 PAM
NS(=O)(=O)c1ccc(NC(=O)COC(=O)C2(c3ccccc3F)CCCC2)cc1	-34*	-5	-3	1	-7
c1ccc(CNc2nc(-c3ccccn3)nc3ccccc23)cc1	32	-15	-74*	3	14
Cc1nc2ccn(Cc3ccco3)c(=O)c2cc1C(=O)NCc1ccccc1	-7	8	x	1	-2
O=C(C1CCC(Cn2c(=O)c3sccc3n(Cc3ccccc3F)c2=O)CC1)N1CCOCC1 (configuration not stated)	-5	7	x	1	-2
Cc1ccc2nc(N(CCCN(C)C)C(=O)c3ccc(Br)s3)sc2c1	-2	-10	-53*	41*!	-3
COc1ccc2c(c1)sc1ncc(C(=O)NCc3cccc(Cl)c3)c(=O)n12	15	1	x	0	-4
c1ccc(N2CCN(c3nnc(Cc4cccnc4)c4ccccc34)CC2)nc1	-6	42*	7	0	-3
COc1ccc(C(CCN2CCCC(C)C2)c2c(OC)cc(OC)c3c(C)cc(=O)oc23)cc1 (configuration not stated)	14	-67	-89*	5	2
Cc1cc(C)cc(C(N)=Nc2cccc(C#N)c2)c1	-50*	-4	3	2	-4
CCN(CC)S(=O)(=O)c1ccc2c(c1)nc(CN(C)C(=O)Nc1ccc(C)c(F)c1)n2C	-68*	-30	x	1	-1
CCOc1cc(CNC(=O)c2ccc3nc(CCc4ccccc4)oc3c2)ccc1OC	-7	0	x	6	-3
Cc1ccc(OCCNc2cc(N3CCN(CCO)CC3)ccc2[N+](=O)[O-])cc1C	7	-9	-56*	7	-8
COc1cccc(CNC(=O)c2ccc(-c3nc(CS(=O)c4ccccc4)c(C)o3)cc2)c1 (configuration not stated)	-6	-2	x	1	0
CC(C)N(Cc1nc(-c2ccc(Cl)cc2)no1)C(=O)c1ccco1	-16	8	x	5	-6
COc1ccc(F)cc1C(=O)C1CCCN(Cc2cccn2-c2ccccn2)C1 (configuration not stated)	7	-26	u	8	5
CC(C)c1nnc(NC(=O)c2nc(S(=O)(=O)Cc3ccc(F)cc3)ncc2Cl)s1	-1	-22	-61*	2	5
CN1C(=O)C2(CCCCC2)C1c1ccccc1 (configuration not stated)	x	-15	-76*	x	x
CCOc1ccc2c(c1)c(=O)c(C(=O)c1ccc(CC)cc1)cn2CC(=O)Nc1ccccc1OC	-5	-6	x	1	2
Nc1nnc(CC(=O)N/N=C/c2cc([N+](=O)[O-])cc(Br)c2O)s1	7	-19	-109*	6	x
CCOc1ccc(-n2c(=O)c3c(C)c(C)sc3n(Cc3cc(=O)n4cc(Cl)ccc4n3)c2=O)cc1	-42*	3	x	-1	1
CCCCn1c(N)c(N(Cc2ccccc2OC)C(=O)c2c(CC)noc2C)c(=O)[nH]c1=O	-44*	-2	5	1	5
CCOC(=O)C1CCN(c2ccc(C(N)=O)cc2[N+](=O)[O-])CC1	-33*	1	11	11	-4
C#CCSc1nnc(CSc2nc3ccccc3s2)n1-c1ccccc1	-30*	2	17	8	-6
COC(=O)c1cc2ccsc2n1CC(=O)NCC1CCCO1 (configuration not stated)	17	-1	-3	1	0
CCCCOc1ccc(C(=O)NCC2(c3ccccc3)CCOCC2)cc1	-40*	4	5	12	-4
